Data published in PubChem BioAssay (NCATS).
Inconclusive results are not listed. Activity calls are given as the source filed them. Unless noted, calls follow the shape of the dose curve; as a rule, active = well fitted curve in either direction with a large enough effect (not every such curve was filed as active); inconclusive = small, poorly fitted or top-dose-only effect, or another doubt; inactive = flat fitted curve, though single readings scatter.

Columns and labels:
[1] = target: Lysosomal acid glucosylceramidase (Homo sapiens) (UniProt P04062); assay: Glucocerebrosidase-p2 (AID 348; in the data active = potency below about 10 µM; also: potency is read from the fitted curve at half-maximal effect); conditions: purified GBA, blue fluorogenic substrate, 40 min
Chain of Lysosomal acid glucosylceramidase (Homo sapiens) (P04062 whole entry, looked up): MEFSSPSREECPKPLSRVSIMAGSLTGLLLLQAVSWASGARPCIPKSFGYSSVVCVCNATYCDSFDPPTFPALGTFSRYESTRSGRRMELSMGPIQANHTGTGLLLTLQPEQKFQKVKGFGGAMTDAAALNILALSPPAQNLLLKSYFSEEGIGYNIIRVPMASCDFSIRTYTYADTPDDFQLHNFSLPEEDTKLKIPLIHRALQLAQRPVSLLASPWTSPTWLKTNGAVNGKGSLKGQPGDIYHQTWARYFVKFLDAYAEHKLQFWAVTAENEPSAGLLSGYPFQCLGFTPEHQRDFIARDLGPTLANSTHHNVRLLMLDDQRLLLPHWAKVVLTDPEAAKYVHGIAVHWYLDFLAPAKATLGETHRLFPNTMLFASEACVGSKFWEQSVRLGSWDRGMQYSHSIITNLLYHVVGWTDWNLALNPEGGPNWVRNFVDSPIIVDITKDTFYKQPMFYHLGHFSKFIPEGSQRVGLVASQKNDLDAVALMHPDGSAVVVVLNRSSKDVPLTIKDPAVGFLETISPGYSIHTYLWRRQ
In short: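 Compounds titrated from 0.6 nM upwards against 0.2 nM enzyme in pH 5.9 citric acid/KH2PO4, taurocholate, tween-20; blue fluorogenic substrate 80 uM, 40 min room temperature, stopped and read Ex 365/Em 440 for AC50.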

[2] = AP1 Signaling Pathway (AID 357); conditions: ME-180 AP-1-bla reporter, EGF-induced, beta-lactamase ratio, 5 h; at 7.69 µM (top of the series) unless noted;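 also: ME-180 reporter cells stimulated with EGF at its EC50 level; % is scaled to controls: 0 for no effect and ±100 for the full control effect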
In short: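 First, ME-180 AP-1-bla cells were cultured overnight at 37 °C in low-serum Opti-MEM. Next, titrated compounds with EC50 EGF were incubated 5 hours. Finally, CCF4 was added for 2.5 hours and the 460/530 nm ratio recorded.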

[3] = target: Cytochrome P450 1A2 (Homo sapiens) (UniProt P05177); assay: p450-cyp1a2 (AID 410; calls by dose curve; also: potency is read from the fitted curve at half-maximal effect); conditions: recombinant CYP1A2, luciferin-ME demethylation, luminescence; series mostly up to 57 µM
Chain of Cytochrome P450 1A2 (Homo sapiens) (P05177 whole entry, looked up): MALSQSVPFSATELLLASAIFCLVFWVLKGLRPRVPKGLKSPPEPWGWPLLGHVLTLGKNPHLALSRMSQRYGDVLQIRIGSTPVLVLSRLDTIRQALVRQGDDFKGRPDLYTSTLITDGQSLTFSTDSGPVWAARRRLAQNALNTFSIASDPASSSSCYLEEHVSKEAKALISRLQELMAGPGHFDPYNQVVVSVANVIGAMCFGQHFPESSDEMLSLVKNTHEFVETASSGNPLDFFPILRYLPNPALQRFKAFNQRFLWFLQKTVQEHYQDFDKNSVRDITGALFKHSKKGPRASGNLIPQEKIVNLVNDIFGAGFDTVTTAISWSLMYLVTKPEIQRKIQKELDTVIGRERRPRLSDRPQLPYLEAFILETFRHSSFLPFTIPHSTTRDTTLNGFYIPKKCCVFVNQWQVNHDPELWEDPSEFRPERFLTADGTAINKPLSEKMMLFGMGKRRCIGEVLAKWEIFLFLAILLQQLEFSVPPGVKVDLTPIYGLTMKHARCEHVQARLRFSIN
In short: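 20nM CYP1A2 with 100uM Luciferin-ME (at Km) in 100mM KPO4; compound preincubated 10 min, NADPH regeneration added, 60 min at room temperature. Luciferin quantified by luminescence after detection reagent; normalized to 57 uM furafylline.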

[4] = NFAT Signaling Pathway (AID 444); conditions: Jurkat NFAT-bla M1, carbachol, beta-lactamase ratio, 5 h; at 7.69 µM (top of the series) unless noted;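 also: carbachol stimulus at about its EC50 of 1 µM final; % is scaled to controls: 0 for no effect and ±100 for the full control effect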
In short: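 Jurkat cells with NFAT-driven β-lactamase reporter and co-expressed M1 receptor, stimulated with carbachol (final 1 uM, ~EC50), compound titration, 5 h at 37 °C. CCF4 loaded 1 h at RT; 460/530 nm ratio gave %activity and AC50.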

[5] = Stat Signaling Pathway (AID 446); conditions: ME-180 SIE beta-lactamase reporter, IL-6 stimulated, 5 h; at 7.69 µM (top of the series) unless noted;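 also: ME-180 cervical cancer cells given 40 pM IL-6 alongside compound; SIE-controlled beta-lactamase reporter measured as 460/530 nm FRET emission ratio; % is scaled to controls: 0 for no effect and ±100 for the full control effect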
In short: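 ME-180 SIE-bla cells; overnight plating; cpd + IL-6 40 pM, 5 h, 37 C; LiveBLAzer 2.5 h RT; 460/530 nm emission ratio. Normalized to 300 pM IL-6 and 125 nM JAK inhibitor controls.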

[6] = target: Glucocorticoid receptor (Homo sapiens) (UniProt P04150); assay: GR-GFP Redistribution (AID 450;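 active = compounds whose dose series gives a full or clear partial fitted curve of increased nuclear translocation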; also: potency is read from the fitted curve at half-maximal effect); conditions: U2OS GR-GFP nuclear translocation, laser cytometry, 2 h
Chain of Glucocorticoid receptor (Homo sapiens) (P04150 whole entry, looked up, the tested form may be a part): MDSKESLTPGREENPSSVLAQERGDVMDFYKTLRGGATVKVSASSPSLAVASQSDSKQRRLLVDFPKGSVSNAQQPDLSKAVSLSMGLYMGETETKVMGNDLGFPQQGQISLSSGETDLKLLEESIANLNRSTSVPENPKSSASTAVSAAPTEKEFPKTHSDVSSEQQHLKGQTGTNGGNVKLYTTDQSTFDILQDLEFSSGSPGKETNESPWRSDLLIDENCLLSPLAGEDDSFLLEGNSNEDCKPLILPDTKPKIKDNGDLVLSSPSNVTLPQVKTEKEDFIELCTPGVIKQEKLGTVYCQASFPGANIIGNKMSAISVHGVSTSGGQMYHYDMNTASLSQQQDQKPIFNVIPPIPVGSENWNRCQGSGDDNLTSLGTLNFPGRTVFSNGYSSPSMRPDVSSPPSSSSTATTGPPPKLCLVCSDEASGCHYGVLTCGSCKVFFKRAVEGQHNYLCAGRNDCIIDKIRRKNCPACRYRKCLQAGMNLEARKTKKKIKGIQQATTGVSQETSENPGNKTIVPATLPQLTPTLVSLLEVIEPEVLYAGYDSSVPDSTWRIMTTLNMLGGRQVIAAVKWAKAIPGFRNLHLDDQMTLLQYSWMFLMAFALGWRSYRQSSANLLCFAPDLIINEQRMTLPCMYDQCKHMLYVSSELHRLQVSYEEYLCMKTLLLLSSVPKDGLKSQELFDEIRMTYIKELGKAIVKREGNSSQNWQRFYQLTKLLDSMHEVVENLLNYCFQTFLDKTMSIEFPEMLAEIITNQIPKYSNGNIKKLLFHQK

[7] = target: Glucocorticoid receptor (Homo sapiens) (UniProt P04150); assay: GR-EFC Redistribution (AID 451; calls by dose curve; also: potency is read from the fitted curve at half-maximal effect); conditions: CHO-K1 GR-EFC translocation, beta-gal luminescence, 2 h
In short: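 CHO-K1 cells expressing nuclear EA and GR-ED fragments of b-gal; compounds titrated up to 46 uM final, 2 h at 37 C. GR nuclear translocation read as complemented b-gal luminescence after 1 h RT detection.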

[8] = target: Mitogen-activated protein kinase 10 (Mus musculus) (UniProt Q61831); assay: JNK3 AlphaScreen Assay (AID 530); conditions: JNK3 lysate, c-Jun phosphorylation; series mostly up to 57.1 µM;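 also: kinase came from lysate of stimulated human HepG2 cells; signal reports phosphorylation of biotinylated GST-cJun 1-79 at Ser73 with 10 µM ATP; % is scaled to controls: 0 for no effect and ±100 for the full control effect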
In short: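 Pre-activated (IL-1β/TNFα) JNK3 in HepG2 lysates phosphorylates biotin-GST-cJun(1-79), 10 uM ATP; anti-phospho-cJun(Ser73) AlphaScreen read at room temperature, pH 7.6 Tris buffer. Compounds pre-incubated 15 min as titrations.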

[9] = target: 3',5'-cyclic-AMP phosphodiesterase 4B (Homo sapiens) (UniProt Q07343); assay: qHTS Assay for Inhibitors of PDE-IV (AID 607; active = well fitted activation curve with a large enough effect in the main read-out, with a control signal flat, not every such curve was filed as active; also: % of control where 0% means no effect); conditions: HEK293 ACTOne CNG channel cells, membrane potential fluorescence; series mostly up to 22.9 µM
Chain of 3',5'-cyclic-AMP phosphodiesterase 4B (Homo sapiens) (Q07343 whole entry, looked up): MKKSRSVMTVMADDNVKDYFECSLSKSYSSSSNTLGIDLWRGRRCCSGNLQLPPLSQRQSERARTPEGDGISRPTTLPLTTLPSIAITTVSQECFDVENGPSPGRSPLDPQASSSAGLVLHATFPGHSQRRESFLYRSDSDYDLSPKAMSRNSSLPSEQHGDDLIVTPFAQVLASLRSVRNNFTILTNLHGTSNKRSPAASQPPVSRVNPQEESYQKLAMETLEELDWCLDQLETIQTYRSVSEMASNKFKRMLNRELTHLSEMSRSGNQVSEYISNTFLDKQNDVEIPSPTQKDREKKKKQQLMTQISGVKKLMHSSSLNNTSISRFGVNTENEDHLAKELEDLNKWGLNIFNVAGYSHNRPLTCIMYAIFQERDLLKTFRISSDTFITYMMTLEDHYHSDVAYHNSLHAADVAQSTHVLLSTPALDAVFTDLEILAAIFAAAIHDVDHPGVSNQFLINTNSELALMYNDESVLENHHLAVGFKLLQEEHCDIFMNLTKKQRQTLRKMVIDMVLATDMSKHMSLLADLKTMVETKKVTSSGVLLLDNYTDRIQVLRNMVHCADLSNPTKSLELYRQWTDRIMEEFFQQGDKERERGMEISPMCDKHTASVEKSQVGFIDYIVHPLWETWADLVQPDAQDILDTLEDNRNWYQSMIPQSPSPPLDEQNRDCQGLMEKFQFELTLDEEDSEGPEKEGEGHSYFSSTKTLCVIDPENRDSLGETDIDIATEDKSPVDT
In short: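 ACTOne HEK293 cells carry a modified cAMP-gated CNG channel and express endogenous PDE4; plated 1000 cells/well, compounds up to 22.9 uM final. Membrane-potential dye fluorescence (ex 535/em 590) was read; parental cells received 10 uM forskolin + 100 uM RO 20-1724.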

[10] = target: Cytochrome P450 3A4 (Homo sapiens) (UniProt P08684); assay: qHTS Assay for Activators of Cytochrome P450 3A4 (AID 885; active = well fitted curve in the direction sought with a large enough effect; an effect the other way counts as inactive or inconclusive; also: nearly all actives have a fitted effect of over 65% in size); conditions: recombinant CYP3A4, Luciferin-PPXE luminescence, 60 min; series mostly up to 57.1 µM
Chain of Cytochrome P450 3A4 (Homo sapiens) (P08684 whole entry, looked up): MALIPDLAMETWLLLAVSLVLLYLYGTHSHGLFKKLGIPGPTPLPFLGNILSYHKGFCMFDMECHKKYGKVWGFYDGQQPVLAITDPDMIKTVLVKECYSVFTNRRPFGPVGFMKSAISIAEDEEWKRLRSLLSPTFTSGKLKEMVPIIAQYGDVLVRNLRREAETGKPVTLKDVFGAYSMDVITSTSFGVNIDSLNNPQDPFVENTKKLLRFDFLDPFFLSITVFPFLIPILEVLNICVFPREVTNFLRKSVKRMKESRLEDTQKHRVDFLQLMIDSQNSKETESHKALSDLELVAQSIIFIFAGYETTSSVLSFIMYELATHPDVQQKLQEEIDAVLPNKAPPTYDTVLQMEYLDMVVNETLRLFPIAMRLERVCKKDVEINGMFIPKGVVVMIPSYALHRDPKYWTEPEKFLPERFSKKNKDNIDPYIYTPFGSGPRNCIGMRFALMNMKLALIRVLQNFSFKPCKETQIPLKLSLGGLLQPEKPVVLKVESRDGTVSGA
In short: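 20nM CYP3A4 + 25uM Luciferin-PPXE (=KM), 200mM KPO4; cpd 10 min RT; NADPH regen, 60 min RT; stop w/ detection buffer, 20 min; luminescence. Normalized to 57 uM ketoconazole.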

[11] = qHTS Assay for Identification of Small Molecule Agonists for Hypoxia Response Element Signaling Pathway (AID 914; active = well fitted activation curve with a large enough effect in the signal ratio, with a control signal flat, not every such curve was filed as active; the % refers to the signal ratio; also: % of control where 0% means no effect); conditions: ME-180 HRE-bla reporter, beta-lactamase ratio, CoCl2, 17 h; activation: stronger effect = higher value
In short: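 ME-180 cells carrying an HRE-driven beta-lactamase reporter were treated with compounds in a titration series plus an EC50 level of CoCl2 for 17 h at 37 degrees Celsius; CCF4 readout as the 460nm/530nm ratio gave AC50 values.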

[12] = qHTS Assay for Lipid Storage Modulators (AID 1519; calls by dose curve); conditions: Drosophila S3 cells, BODIPY lipid droplet/cell ratio, laser cytometry, cells loaded with oleic acid; for activity change, negative = inhibition: at 57.5 µM (top of the series)
In short: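 Cells seeded at 5,000 per well were treated with compounds over a concentration series and loaded with oleic acid (400 uM, as added). Lipid droplet fluorescence (488 nm excitation, 500-530 nm channel) was read by laser-scanning cytometry and normalized to 20 uM Triacsin C.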

[13] = Primary qHTS for small molecule stabilizers of the endoplasmic reticulum resident proteome: Secreted ER Calcium Modulated Protein (SERCaMP) assay (AID 1508630; active = well fitted curve in the direction sought with a large enough effect; an effect the other way counts as inactive or inconclusive; also: % is scaled to controls: 0 for no effect and ±100 for the full control effect); conditions: SH-SY5Y GLuc-SERCaMP (Gaussia luciferase released on ER calcium loss) secretion, thapsigargin, luminescence; series mostly up to 38.4 µM
In short: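 GLuc-SERCaMP-expressing SH-SY5Y cells, pretreated 16 h with compound, are challenged with thapsigargin to empty ER calcium stores; after 4 h, coelenterazine is added directly to the medium and luminescence is imaged.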

[14] = Confirmation and Secondary Assay for Modulators of Hemoglobin Beta Chain Splicing at IVS2 654 locus (AID 910; active = well fitted curve in the direction sought with a large enough effect; an effect the other way counts as inactive or inconclusive;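 also: HeLa cells stably carrying EGFP split by mutant beta-globin IVS2-654 intron; % of control where 0% means no effect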); conditions: HeLa EGFP-654 splicing reporter, GFP fluorescence, 48 h; series mostly up to 38.3 µM
In short: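 HeLa cells stably expressing EGFP interrupted by β-globin IVS2-654 intron, seeded overnight in Opti-MEM/2% FCS, then treated 2 days at 37 °C. Restored splicing read as total peak GFP intensity per well by laser scanning cytometry (488 nm excitation, 500–520 nm emission); 500 nM antisense PNA as control.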

[15] = Confirmation and Secondary Assay for Modulators of Hemoglobin Beta Chain Splicing at IVS2 705 locus (AID 930; active = well fitted curve in the direction sought with a large enough effect; an effect the other way counts as inactive or inconclusive;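 also: HeLa cells stably expressing the EGFP-705 splicing reporter; % of control where 0% means no effect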); conditions: HeLa EGFP-705 splicing reporter, GFP fluorescence, 48 h; series mostly up to 38.3 µM
In short: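 HeLa cells stably carrying EGFP interrupted by mutant beta-globin IVS2-705 intron (CMV-driven) were seeded at 500 cells/well, treated next day with compound for 2 days at 37C; corrected splicing restores EGFP, read as total peak GFP intensity per well.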

[16] = target: Cytochrome P450 2C9 (Homo sapiens) (UniProt P11712); assay: qHTS Assay for Inhibitors and Substrates of Cytochrome P450 2C9 (AID 883; active = well fitted curve in the direction sought with a large enough effect; an effect the other way counts as inactive or inconclusive; also: % is scaled to controls: 0 for no effect and ±100 for the full control effect; nearly all actives have a fitted effect of over 60% in size); conditions: recombinant CYP2C9, luciferin-H luminescence, 60 min; series mostly up to 57.1 µM
Chain of Cytochrome P450 2C9 (Homo sapiens) (P11712 whole entry, looked up): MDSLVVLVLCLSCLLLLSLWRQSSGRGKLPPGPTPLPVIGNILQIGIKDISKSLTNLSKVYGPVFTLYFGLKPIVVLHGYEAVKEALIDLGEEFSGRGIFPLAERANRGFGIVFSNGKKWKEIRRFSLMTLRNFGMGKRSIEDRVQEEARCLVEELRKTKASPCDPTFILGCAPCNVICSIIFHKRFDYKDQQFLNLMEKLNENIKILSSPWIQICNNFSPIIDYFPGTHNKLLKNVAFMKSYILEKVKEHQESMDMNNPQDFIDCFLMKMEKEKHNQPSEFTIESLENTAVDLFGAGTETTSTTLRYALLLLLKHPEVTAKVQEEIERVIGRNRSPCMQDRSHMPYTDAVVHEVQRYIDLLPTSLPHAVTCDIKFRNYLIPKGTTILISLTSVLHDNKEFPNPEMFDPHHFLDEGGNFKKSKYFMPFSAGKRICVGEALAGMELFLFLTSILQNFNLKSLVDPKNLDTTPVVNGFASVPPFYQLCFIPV
In short: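 Human CYP2C9 (10nM) with Luciferin-H at 100uM (its KM) in 25mM KPO4; compound preincubated 10 min at 37C, then NADPH regeneration for 60 min at 37C. Luciferin read by luminescence after detection reagent; normalized to 57uM sulphaphenazole as full inhibition.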

[17] = target: Cytochrome P450 2C19 (Homo sapiens) (UniProt P33261); assay: qHTS Assay for Inhibitors and Substrates of Cytochrome P450 2C19 (AID 899; active = well fitted curve in the direction sought with a large enough effect; an effect the other way counts as inactive or inconclusive; also: % is scaled to controls: 0 for no effect and ±100 for the full control effect; nearly all actives have a fitted effect of over 60% in size); conditions: recombinant CYP2C19, luciferin-H EGE luminescence; series mostly up to 57.1 µM
Chain of Cytochrome P450 2C19 (Homo sapiens) (P33261 whole entry, looked up): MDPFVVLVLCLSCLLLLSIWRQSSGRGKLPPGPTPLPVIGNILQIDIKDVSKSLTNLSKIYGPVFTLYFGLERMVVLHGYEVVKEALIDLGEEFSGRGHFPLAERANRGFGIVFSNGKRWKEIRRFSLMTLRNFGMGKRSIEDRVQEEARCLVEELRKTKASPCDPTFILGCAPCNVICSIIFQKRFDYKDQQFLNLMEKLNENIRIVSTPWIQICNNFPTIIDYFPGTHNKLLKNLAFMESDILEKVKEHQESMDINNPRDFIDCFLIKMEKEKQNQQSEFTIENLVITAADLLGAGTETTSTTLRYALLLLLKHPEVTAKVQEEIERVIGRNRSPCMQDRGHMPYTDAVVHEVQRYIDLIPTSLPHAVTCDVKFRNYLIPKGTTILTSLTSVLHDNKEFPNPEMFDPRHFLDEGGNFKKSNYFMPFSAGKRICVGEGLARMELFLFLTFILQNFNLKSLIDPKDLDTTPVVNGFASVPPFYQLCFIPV
In short: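 5 nM human CYP2C19 with 10uM Luciferin-H EGE (at KM) in 50mM KPO4, compound preincubated 10 min at 37C, then NADPH regeneration for 60 min at 37C. Luciferin read by luminescence after detection reagent; normalized to 57uM ketoconazole as full inhibition.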

[18] = target: Cytochrome P450 3A4 (Homo sapiens) (UniProt P08684); assay: qHTS Assay for Inhibitors and Substrates of Cytochrome P450 3A4 (AID 884; active = well fitted curve in the direction sought with a large enough effect; an effect the other way counts as inactive or inconclusive; also: potency is read from the fitted curve at half-maximal effect; nearly all actives have a fitted effect of over 50% in size); conditions: recombinant CYP3A4, Luciferin-PPXE luminescence; series mostly up to 57.1 µM
In short: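 20 nM human CYP3A4 with 25 uM Luciferin-PPXE (at KM) in 200 mM KPO4, preincubated 10 min with compound; NADPH regeneration started a 60 min RT reaction. Luciferin detected by luminescence, normalized to 57 uM ketoconazole as full inhibition.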

[19] = measured here: cell count channel max response
[20] = measured here: lipid channel max response

COc1ccc(Oc2ncc3ncc(=O)n(C[C@H]4CCCO4)c3n2)cc1
9.86%: max response [12, 19]
inactive: Potency [1] > 11.4 µM | activity change, negative = inhibition [2] -24.4% | activity change, negative = inhibition [4] -8.98% | activity, negative = inhibition [5] -26.1% | Potency [6] > 9.22 µM | Potency [7] > 46 µM | outcome [8] | Potency [9] | Potency [10] | activation [11] -21.9% | activity change, negative = inhibition [12] -4.96% | Potency [13]
2.03%: max response [12, 20]
active: Potency [3] 6.31 µM

Cc1noc(C)c1-c1cc(N(C)C)ncn1
11.9%: max response [12, 20]
active: Potency [3] 3.16 µM
inactive: Potency [1] > 11.4 µM | activity change, negative = inhibition [2] 10% | activity change, negative = inhibition [4] 9.29% | activity, negative = inhibition [5] 16% | Potency [6] > 46 µM | outcome [8] | Potency [9] | outcome [14] | activation [11] 0.655% | outcome [15] | activity change, negative = inhibition [12] 8.35% | Potency [13]
3.97%: max response [12, 19]

O=c1c(-c2ccc(F)cc2)nc2cnc(N3CCOCC3)nc2n1C[C@H]1CCCO1
-2.6%: max response [12, 20]
active: Potency [3] 1.58 µM
16.8%: max response [12, 19]
inactive: Potency [1] > 11.4 µM | activity change, negative = inhibition [2] 9.7% | activity change, negative = inhibition [4] 1.18% | activity, negative = inhibition [5] 29.2% | Potency [6] > 9.22 µM | Potency [7] > 46 µM | outcome [8] | Potency [9] | Potency [16] | Potency [17] | activity change, negative = inhibition [12] -21.9% | Potency [13]

c1ccc2c(-n3ccnc3)nc(-c3ccoc3)nc2c1
active: Potency [3] 0.501 µM | Potency [18] 0.199 µM
22.4%: max response [12, 20]
10.7%: max response [12, 19]
inactive: Potency [1] > 11.4 µM | activity change, negative = inhibition [2] -13.9% | activity change, negative = inhibition [4] 3.28% | activity, negative = inhibition [5] 7.69% | Potency [6] > 46 µM | Potency [7] > 46 µM | outcome [8] | Potency [10] | outcome [14] | outcome [15] | activity change, negative = inhibition [12] 9.53% | Potency [13]
